Inconclusive results are not listed. Active and inactive are the calls of the source. Calls follow the shape of the dose curve; as a rule, active = well fitted inhibition curve with a large enough effect; inconclusive = small, poorly fitted or top-dose-only effect, or effect the other way; inactive = flat fitted curve, though single readings scatter.
% is scaled to controls: 0 for no effect and ±100 for the full control effect; potency is read from the fitted curve at half-maximal effect.

In this assay the target is Ubiquitin carboxyl-terminal hydrolase 2 (Homo sapiens) (UniProt O75604). The assay is described as follows: Ub-rhodamine 110 based assay for inhibitors Ubiquitin-specific Protease USP2a. Also: nearly all actives have a fitted effect of over 50% in size. The settings on record: USP2a Ub-rhodamine110 cleavage, fluorescence; series mostly up to 38.3 µM; activity change, negative = inhibition: at the top concentration. In short, it runs like this: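 5 nM USP2a preincubated with compounds for 30 min at RT in 20 mM Tris-HCl pH 8.0, 2 mM CaCl2, 2 mM beta-mercaptoethanol, 0.05% CHAPS. Cleavage of 150 nM Ub-rhodamine 110 read kinetically (Ex 485/Em 531) for 7 min.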
Chain of Ubiquitin carboxyl-terminal hydrolase 2 (Homo sapiens) (O75604 whole entry, looked up): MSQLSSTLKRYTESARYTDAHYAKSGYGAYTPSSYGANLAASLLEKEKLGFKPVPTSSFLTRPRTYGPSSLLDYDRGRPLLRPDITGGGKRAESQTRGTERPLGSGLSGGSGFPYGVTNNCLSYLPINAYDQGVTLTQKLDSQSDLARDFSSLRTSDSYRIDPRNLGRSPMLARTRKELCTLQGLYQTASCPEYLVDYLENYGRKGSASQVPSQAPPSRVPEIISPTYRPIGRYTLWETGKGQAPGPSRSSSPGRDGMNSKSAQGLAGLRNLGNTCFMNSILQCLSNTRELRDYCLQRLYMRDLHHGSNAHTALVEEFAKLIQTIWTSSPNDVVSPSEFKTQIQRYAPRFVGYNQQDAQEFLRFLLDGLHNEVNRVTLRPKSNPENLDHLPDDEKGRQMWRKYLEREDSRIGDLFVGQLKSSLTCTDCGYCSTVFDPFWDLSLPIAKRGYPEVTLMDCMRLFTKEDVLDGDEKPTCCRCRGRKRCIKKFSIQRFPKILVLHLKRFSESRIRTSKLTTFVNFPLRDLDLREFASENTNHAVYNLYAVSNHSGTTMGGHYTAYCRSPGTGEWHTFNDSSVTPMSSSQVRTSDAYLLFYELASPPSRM
Take `CCOC(=O)C1CCCN(CC(=O)Nc2c(C(=O)OC)[nH]c3ccc(C)cc23)C1` (centres undefined): the “activity change, negative = inhibition” value is -7.18% (inactive).
The same measure, in the same setting: for `CCOC(=O)N1CCN(C(=O)CN(c2ccc(Oc3ccccc3)cc2)S(C)(=O)=O)CC1` the value was -6.74% (inactive); for `Nc1cc(N)nc(SCC(=O)N2CCCCC2)n1`, -5.91% (inactive); for `CC(C)CC(=O)NC(=S)Nc1nc(-c2ccc(Cl)cc2)cs1`, 0.852% (inactive).
Consider `Cc1ccc(C(=O)C(=S)N2CCOCC2)cc1`, for which the “activity change, negative = inhibition” value was 7.4% (inactive).
On the same count and under the same terms, next, `CN1CCN(Cc2c(O)ccc3c(=O)c(Oc4ccccc4Cl)c(C(F)(F)F)oc23)CC1`: 3.93% (inactive).
For the compound `Cc1cc(-c2csc(NCc3ccccc3)n2)c(C)n1C`, the Potency was 8.91 µM (active).
In the case of `COC(=O)c1nnn(-c2nonc2N)c1CSc1ccccn1`, the “activity change, negative = inhibition” value is -6.42% (inactive).
`O=C(Nc1cccc(S(=O)(=O)N2CCCC2)c1)c1cncc(Br)c1`: the “activity change, negative = inhibition” value is 5.44% (inactive).
On to `CCOC(=O)N1CCN(C(=O)CN(c2ccc(C)c(C)c2)S(=O)(=O)c2ccccc2)CC1`, for which the “activity change, negative = inhibition” value is -0.973% (inactive).
With `O=C(CSc1nc2ccccc2[nH]1)Nc1ccc2c(c1)OCCO2`, the “activity change, negative = inhibition” value is -8.95% (inactive).
Turning to `Cc1ccc(C=Nc2ccccc2C(N)=O)cc1`, the “activity change, negative = inhibition” value was 3.53% (inactive).
Same read-out and setting: next, `O=C(O)/C=C/c1ccc(S(=O)(=O)Nc2ccccc2C(=O)Nc2ccc(F)cc2)cc1`: -20.3% (inactive).
With `Cc1nn(C)cc1CNC(=O)c1ccc(Br)o1`, the “activity change, negative = inhibition” value was -7.67% (inactive).
In the case of `COc1ccc(S(=O)(=O)N2CCCC2C(=O)NCc2cccs2)cc1` (centres undefined), the “activity change, negative = inhibition” value was -3.06% (inactive).
In the case of `CC(C)(C)C(=O)Nc1c2c(nc3c1CCC3)CCCC2`, the “activity change, negative = inhibition” value was -12.7% (inactive).
In the case of `O=[N+]([O-])c1cc(-c2nnc(Nc3ccccc3)c3ccccc23)ccc1N1CCOCC1`, the “activity change, negative = inhibition” value was -28.6% (inactive).
On to `O=C(c1ccc(CS(=O)(=O)c2ccc(Br)cc2)o1)N1CCCC1`, for which the “activity change, negative = inhibition” value was -8.3% (inactive).
Still for that read-out and setting: for `O=C(COC(=O)/C=C/c1ccc(Cl)cc1)NC1CC1` the value was 2% (inactive); for `Cc1cc(C(=O)NCc2ccco2)on1`, -27.9% (inactive); for `O=C(Nc1cccc(Cl)c1)Nc1nnc(CC2=CCCCC2)s1`, -2.08% (inactive).
Regarding `Cc1cccc(Nc2nc(NCc3ccco3)c3ccccc3n2)c1`, the “activity change, negative = inhibition” value was -11.2% (inactive).
The same measure, in the same setting: next, `COc1ccccc1C(=O)N1CCN=C1SC`: 4.99% (inactive).
As to `CC(=O)NS(=O)(=O)c1ccc(NC(=O)c2cc(-c3ccc(C)c(C)c3)nc3ccccc23)cc1`, the Potency was 11.2 µM (active).
`CC1CCc2c(sc3nc(CN4CCOCC4)nc(NS(=O)(=O)c4cccc([N+](=O)[O-])c4)c23)C1` (centres undefined): the Potency is 10 µM (active).
In the case of `c1ccc(-c2ccccc2OCCCN2CCOCC2)cc1`, the “activity change, negative = inhibition” value was 3.46% (inactive).
With `CCOc1cc(/C=C2\C(=O)N(c3nc(-c4ccc(Br)cc4)cs3)N=C2c2ccccc2)ccc1O`, the Potency is 3.16 µM (active).
For the compound `O=C(Cc1cccs1)Nc1ccc(S(=O)(=O)N2CCCCC2)cc1`, the Potency is 7.94 µM (active).
As to `COc1cccc(N2C(=O)C3CCCN3C2c2ccc(N(C)C)cc2)c1` (centres undefined), the “activity change, negative = inhibition” value is -6.94% (inactive).
Regarding `Cc1noc(/C=C/c2ccco2)c1S(=O)(=O)N1CCC(C(=O)N2CCc3ccccc3C2)CC1`, the Potency is 7.94 µM (active).
For the compound `Cc1cc(N2CCOCC2)nc(SCC(=O)c2ccc(Cl)cc2)n1`, the “activity change, negative = inhibition” value was -4.72% (inactive).
For the compound `COC(=O)c1[nH]c2ccccc2c1NC(=O)CN1CCCc2ccccc21`, the “activity change, negative = inhibition” value was -15.7% (inactive).
Still for that read-out and setting: for `CCn1c2ccccc2c2nc3ccccc3nc21` the value was -13% (inactive); for `C#CCOCCOCCOCCNc1nc(N2CCN(C(=O)CCCCCCCCCCNC(=O)[C@H]([C@@H](C)CC)n3cc(CCCCCN)nn3)CC2)nc(N2CCN(C(=O)CCCCCCCCCCNC(=O)[C@H](CCCCN)n3cc(CCCC(=O)O)nn3)CC2)n1`, -15.2% (inactive).
The same measure, in the same setting: next, `COc1cc(C2C(C#N)=C(N)Oc3c2ccc2ccccc32)ccc1OCC(=O)Nc1cccc(C)c1` (centres undefined): -14.7% (inactive).
With `CCC(C)Cn1c(O)cc2nn(-c3nc4ccccc4s3)c(=O)c-2c1C` (centres undefined), the Potency is 10 µM (active).
`O=C(OCc1ccccc1)C1CCCN1C(=O)c1cccs1` (centres undefined): the “activity change, negative = inhibition” value was -1.26% (inactive).
Consider `O=C(Nc1ccccc1)Nc1snnc1C(=O)Nc1cccc(O)c1`, for which the Potency is 10 µM (active).
In the case of `O=C(CSc1ccc2nnc(-c3cccc(F)c3)n2n1)N1CCCc2ccccc21`, the “activity change, negative = inhibition” value is -0.537% (inactive).

Source of the values: PubChem BioAssay AID493170 (National Center for Advancing Translational Sciences (NCATS), 2011).
